Source: PubChem BioAssay AID624202 (National Center for Advancing Translational Sciences (NCATS), 2012)
The campaign covered roughly 380,000 compounds. About 4,000 (1.1%) were called active. Not shown: some 3% with an inconclusive outcome. The sample holds actives, similar compounds and a random draw of the others, so the mix is not that of the screen. Calls come from the whole dose curve; as a rule, active = well fitted activation curve with a large enough effect; inconclusive = small, poorly fitted or top-dose-only effect; inactive = no such curve, though single readings can be large or run the other way.

Experiment: qHTS Assay to Identify Small Molecule Activators of BRCA1 Expression; note: nearly all actives have a fitted effect of over 80% in size
Conditions: MCF7-BRCA1-FFLuc reporter, luminescence, 48 h; series mostly up to 46.1 µM; activation: at the top concentration
Procedure, shortened: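 Luminescence from a BRCA1-driven firefly luciferase in MCF7 cells was the read-out, taken 15 min after substrate addition following 48 h compound exposure at 37 °C. Data were normalized to a 10 microM genistein control and DMSO vehicle.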
Potency is the fitted concentration of half-maximal effect.

activation, inactive:
COCCCN1C(=O)c2ccc(C(=O)Nc3ccc(OC)cc3OC)cc2C1=O -22.3%
CC(=O)Nc1ccc2nc(SCCOc3cc(C)cc(C)c3)sc2c1 0.227%
Cc1ccc(-c2nn3c(=O)cc(CN4CCN(S(=O)(=O)c5ccc(Cl)cc5)CC4)nc3s2)cc1 8.18%
C=C1C=C(C)n2ncc(C(=O)Nc3ccccc3O)c2N1 -24.1%
COc1ccccc1CNS(=O)(=O)c1cc(C(=O)NCc2ccccn2)c(Cl)cc1Cl 2.04%
O=C(CCNC(=O)c1ccccc1)NN=Cc1ccc(Br)o1 -7.6%
CCn1c(=O)n(CC)c2cc(N3CCCC3)c(NC(=O)c3ccccc3Br)cc21 -43.1%
CCCCNC(=O)c1ccc2c(c1)NC(=O)C(C(C)C)N2 (stereo not drawn) -10.7%
CC(=O)Nc1cccc(NC(=O)CSc2nccn2Cc2ccc(F)cc2)c1 4.89%
CCOc1ccc(NC(=O)CSc2nnc3c(n2)[nH]c2ccc(S(=O)(=O)N4CCOCC4)cc23)cc1 8.86%
CCC(C(=O)Nc1cccc(Cl)c1C)n1nc(-c2ccc(C)cc2)ccc1=O (stereo not drawn) -24.6%
CC(C)(C(=O)NO)c1ccccc1 28.4%
O=C(NCCOc1ccccc1Cl)C(=O)Nc1ccccc1 -41.6%
COC(=O)c1ccc(/C=C/c2c(-c3ccc(OC)cc3)sc3ccccc23)cc1 -41.1%
O=C(Nc1cnn(Cc2ccc(Cl)cc2)c1)C1CCCC1 7.68%
COc1ccc(CNc2nc(-c3ccc(Cl)cc3)cc(C(F)(F)F)n2)cc1 -6.97%
CCOc1ccc(C(O)Cn2c(=N)n(CCN3CCCCC3)c3ccccc32)cc1 (stereo not drawn) -32.1%
CN(CCC#N)c1ccc(C=O)cc1 1.33%
Cc1ccc(N2CC(C(=O)Nc3ccc(N(C)C)cc3)CC2=O)cc1Cl (stereo not drawn) 0.738%
Cc1ccc(OCCSc2nc3ccc(NC(=O)COc4ccc(C)cc4)cc3s2)cc1 18.4%
Cc1c2cnn(-c3ccccc3)c(=O)c2c(C)n1C(C)C(=O)Nc1ccc(Br)cc1F (stereo not drawn) -24.2%
C/C(=N\NC(=O)c1cccnc1)c1ccc(-n2ccnc2)cc1 14.6%
CC1CC(C)CN(c2oc(-c3ccc(OCc4ccc(Cl)cc4)cc3)nc2C#N)C1 (stereo not drawn) 7.19%
Cc1snc(SCc2c(F)cccc2Cl)c1C#N -0.438%
Cc1ccc(S(=O)(=O)N2CCCCC2)cc1NC(=O)c1cccnc1 -7.67%
O=C1COc2ccc(-c3csc(-c4ccc(Cl)cc4)n3)cc2N1 -0.092%
COC(=O)CC1Oc2ccccc2-n2cc(-c3ccccc3)nc21 (stereo not drawn) -3.85%
Cc1ccc(C)c(NC(=O)c2ccc(OC(=O)c3ccco3)cc2)c1 46.3%
CC(C)CC(CC(C)C)=NNC(=O)c1ccc(CSc2nncn2C)cc1 3.02%
CCCCCCC1(C)NC(c2ccc3c(c2)OCO3)=CC(c2ccccc2O)N1 (stereo not drawn) -23.1%
CC(C)CC(=O)NC(=S)NNC(=O)c1cccc([N+](=O)[O-])c1 -31.6%
Cc1scc(C(=O)NNC(=S)NCC(C)C)c1C 2.45%
O=C(CSc1nnc(SCc2ccc(Cl)cc2)s1)N/N=C/c1ccccc1Cl 11.2%
COc1ccc(Cl)cc1S(=O)(=O)Nc1cccc(C(=O)O)c1 4.55%
Cc1nc2ccc(NC(=O)C3CCCCC3)cc2s1 22.7%
Cc1ccc(C)c(C(C)NC(=O)C2CCCO2)c1 (stereo not drawn) -7.33%
O=C(CN1CCCCCC1)Nc1ccc(Br)cc1[N+](=O)[O-] 17.5%
CCCCN1CC(c2nc3ccccc3n2CCCCOc2ccc(C)cc2C)CC1=O (stereo not drawn) -27.3%
CCn1cc(C(=O)N2CCN(c3cc(C)ccc3C)CC2)c(=O)c2cc(S(=O)(=O)N(C)C3CCCCC3)ccc21 3.03%
O=C(Nc1cccc2cccnc12)c1cccc2c(Br)cccc12 -31.4%
COc1ccc(Nc2ncc(C(=O)Nc3cc(C)ccc3OC)c3ccccc23)cc1 -69.1%
O=C(NCc1cccnc1)c1nc(-c2cccs2)no1 -4.18%
Cn1cc(S(=O)(=O)N2CCCCCC2)cc1C(=O)N1CCN(c2ccc(F)cc2)CC1 -2.6%
COc1ccc(-c2nc3nc(C)cc(C)n3c2Nc2c(C)cccc2C)cc1 -20.3%
CN(N=O)c1ccc(C=C2c3ccccc3-c3ccccc32)cc1 -55.1%
O=C(Nc1ccc([N+](=O)[O-])cc1)c1cnn2c1NC(=C1CC1)C=C2C(F)F -12%
Brc1cccc(-c2nnn3c2nc(NC2CCCCC2)c2ccccc23)c1 -3.57%
COc1cc(OC)cc(-c2nc3nc(C)c(CCC(=O)Nc4ccc(C)cc4)c(C)n3n2)c1 -2.52%
Cc1ccc(CCNC(=O)Cn2c(-c3cccs3)cc3cc(F)ccc32)cc1 0.969%
CCc1nnc(NC(=O)C2CCCN2S(=O)(=O)c2ccccc2)s1 (stereo not drawn) 1.72%
CCc1ccc(C(=O)CC2(O)C(=O)N(CCc3ccccc3)c3ccc(Br)cc32)cc1 (stereo not drawn) -66.1%
O=C(Nc1ccccc1)c1ccccc1OCc1ccccc1 0%
COc1ccc(CCn2cc3c(c2-c2ccc(Br)cc2)c(=O)n(C)c(=O)n3C)cc1OC -7.26%
Fc1cccc(Cc2c(-c3ccc(Cl)cc3)nc3ccc(Cl)cn23)c1 18%
Cc1ccc(Cc2nc3ccccc3nc2SCC(=O)Nc2cccc(C(F)(F)F)c2)cc1 0.931%
CCOC(=O)c1c(NC(=O)C2CC=CCC2C(=O)O)sc(C)c1CC (stereo not drawn) 3.34%
Cc1cc(C)cc(-n2ccnc2SCC(=O)Nc2nc3ccccc3s2)c1 9.67%
CCCCNc1ccc(-c2nc(-c3ccncc3)no2)cc1[N+](=O)[O-] 8.14%
COc1ccc(-n2c(=O)c3ccccc3n(Cc3ccccc3Cl)c2=O)cc1 13.8%
CCOc1cc(NC(=O)Nc2ccccc2)c(OCC)cc1NC(=O)CC -19.8%
Nc1ncnc2nnsc12 15.5%
C/C(=N\NC(=S)Nc1ccc(C)cc1)c1cc2ccccc2o1 -20.3%
CCC1=Nc2cc(C(=O)NCC(C)c3ccccc3)ccc2Sc2ccc(C)cc21 (stereo not drawn) -70.2%
OCCNc1ncnc2oc(-c3ccco3)c(-c3ccco3)c12 -32.8%
CC1CCN(CC(=O)c2c[nH]c3ccccc23)CC1 6.76%
CCN1CC(CN(C)Cc2nc(-c3ccc(Cl)cc3)no2)CC1=O (stereo not drawn) -7.51%
CN(c1ccc(C(=O)N2CCc3ccccc3C2)cc1)S(C)(=O)=O 41.3%
COc1cc2nc(N3CCCN(C)CC3)nc(NC(C)C)c2cc1OC 4.14%
CCc1ccc(NC(=O)N[C@H](C(=O)O)C(C)CC)cc1 (stereo partly drawn) 0%
Cc1ccccc1-n1c(=O)c2ccccc2n(Cc2ccc(F)cc2)c1=O 1.73%
COc1ccccc1C1C(C(=O)N2CCCCC2)=C(C)Nc2nc3ccccc3n21 (stereo not drawn) 1.14%
COCc1nc2ccccc2n1Cc1ccccc1Br -0.381%
C/C(=N\NC(=O)c1cccc([N+](=O)[O-])c1)c1cccnc1 -22.5%
S=c1[nH]c(=S)c2n[nH]nc2[nH]1 10.8%
O=C(c1[nH]ncc1-c1ccc(Cl)cc1)C1CO1 (stereo not drawn) -20%
CCCN(CCC)C(=O)C(Cc1ccccc1)NS(=O)(=O)c1ccc2c(c1)c(=O)n(C)c(=O)n2C (stereo not drawn) 0%
CN1CCN(/[N+]([O-])=N/Oc2ccc([N+](=O)[O-])cc2[N+](=O)[O-])CC1 -3.67%
CCCCC(CC)CNC(=O)C1CCN(S(=O)(=O)c2cccc3nsnc23)CC1 (stereo not drawn) -6.65%
Cc1cccc(NC(=O)CSc2nnc(CCCCCNC(=O)OC(C)(C)C)o2)c1C -6.49%
O=C(Nc1ccccc1C(F)(F)F)c1nc(S(=O)(=O)Cc2ccccc2F)ncc1Cl -78.4%
O=C(CC(c1ccccc1)c1ccccc1)NCC(O)c1ccc([N+](=O)[O-])cc1 (stereo not drawn) -36.3%
CC1CCN(c2ccc(C(=O)Nc3nnc(C4CC4)s3)cc2[N+](=O)[O-])CC1 13.3%
CC(=O)N1CCc2cc(Br)cc(S(=O)(=O)CCC(=O)NCCc3ccc(Cl)cc3)c21 -2.1%
Cn1c(CCN2CCN(c3ccccn3)CC2)nc2cc(NS(=O)(=O)c3ccc(F)cc3)ccc21 -8.24%
Cn1c(=O)cc(OCC(=O)N2CCN(c3ccccc3)CC2)c2ccccc21 0.73%
CCc1c(O)nc(SCC(=O)N2CCCCC2)n(-c2ccccc2C)c1=O 6.28%
CCS(=O)(=O)n1nc(-c2ccc(OC)cc2)nc1SC 33.3%

Potency, inactive:
COc1ccc(CCNC(=O)C(=O)Nc2ccc3nc4n(c(=O)c3c2)CCCCC4)cc1OC

Potency, active:
COc1ccc2[nH]cc(CCN3C(=O)c4ccc(C(=O)O)cc4C3=O)c2c1 10 µM
N#Cc1ccccc1NC(=O)c1ccc2c(c1)OCO2 3.16 µM
COc1cc(SC)ccc1C(=O)NCCOc1ccccc1Cl 7.94 µM
Cc1ccc(NC(=O)c2cc3ccccc3o2)cc1 12.6 µM
Fc1cc(F)c2nc(N3CCOCC3)sc2c1 12.6 µM
Cc1ccc2nc(-c3cccc(Br)c3)cc(C(=O)Nn3cnnc3)c2c1 10 µM
S=C(c1ccc(-c2ccccc2)o1)N1CCCCC1 3.98 µM
O=C(/C=C/c1ccc(Cl)cc1Cl)NCc1ccco1 11.2 µM
CCOC(=O)CNc1nc(Cl)nc(Nc2ccccc2)n1 15.8 µM
Nc1cc(N)nc(SCc2cccc(F)c2)n1 12.6 µM
Cc1ccc(NC(=O)c2csc3c2CCCC3)cc1 12.6 µM
CC(C)c1ccc(C(=O)NCCCc2ccccc2)cc1 10 µM
COc1ccc(N=Cc2c(O)[nH]c3ccccc23)cc1OC 3.16 µM
O=C(Nc1ccc([N+](=O)[O-])cc1)OCCc1ccccn1 2.82 µM
Cc1ccc(NC(=S)NC2CCCC2)cc1 10 µM
CC(=O)c1ccc(NC(=S)NC(=O)CC(C)C)cc1 7.94 µM
CCc1cccc(NC(=O)CSc2nccn2C)c1 12.6 µM
Cc1ccccc1-n1c(C)cc(/C=C2\NC(=O)NC2=O)c1C 10 µM
O=C(Cc1cccc2ccccc12)Nc1ccc2oc(-c3ccccc3)nc2c1 11.2 µM
c1csc(-c2nc(-c3ccncc3)no2)c1 4.47 µM
